# Marburg entry inh = blocks Marburg virus binding to or entry into cells. 300,000 compounds, 1.8% hits. AID 540276. Potency, µM (doses to about 37.8 µM), inactives show at the highest dose activity change, negative = inhibition, actives largely listed as inhibitors. Marburg virus pseudotyped entry inhibition, cell reporter; calls by dose curve; tested in HEK293 cells; also: potency is read from the fitted curve at half-maximal effect
# HCMV antiviral = inhibitors of human cytomegalovirus. HFF cells, HCMV-luciferase reporter, 72 h; hits give low values. activity change, negative = inhibition, % at 57.5 µM. 410,000 compounds, 4.5% hits; in the data active = activity change below about -60%; inconclusive = no clear call, values can overlap the other calls; inactive = above about -39%
#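 Inhibition of viral replication was scored as loss of reporter luminescence in HFFs infected with HCMV-luciferase (MOI 1 PFU/cell) for 72 h; compounds tested at 2 doses, normalized to buffer and Salinomycin controls.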
# LASV entry inh = blocks Lassa virus binding to or entry into cells | Lassa virus pseudotype entry inhibition, cell reporter | Potency, µM (doses to about 37.9 µM), inactives show top-dose activity change, negative = inhibition, usual class: inhibitors | 300,000 compounds, 1.2% hits | AID 540256; calls by dose curve; tested in HEK293 cells; also: potency is read from the fitted curve at half-maximal effect; nearly all actives have a fitted effect of over 50% in size
# Vaccinia mCherry = inhibitors of vaccinia virus infection (mCherry reporter signal); AID 720579; 310,000 compounds, 0.63% hits; Vaccinia virus mCherry reporter infection, fluorescence; Potency, µM (top dose mostly 36.5 µM), for the others: at the top dose activity change, negative = inhibition, most hits filed as inhibitors; calls by dose curve; tested in A549 cells; also: potency is read from the fitted curve at half-maximal effect; nearly all actives have a fitted effect of over 35% in size
# HCV inh = inhibitors of hepatitis C virus infection. Huh7.5.1 HCVcc-Cre infection, luciferase reporter, 44 h. Potency, µM (highest dose often 41.8 µM), without a hit: at the top dose activity change, negative = inhibition, usual class: inhibitors. 340,000 compounds, 3.4% hits. AID 651820; active = well fitted inhibition curve with a large enough effect; inconclusive = small, poorly fitted or top-dose-only effect, or another doubt; inactive = no such curve, though single readings can be large or run the other way; also: potency is read from the fitted curve at half-maximal effect
#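 Cells (1,000/well) were plated 4 h before compound, then infected with HCVcc-Cre virus (~0.5 moi). After 44 h further culture, infection was read as luciferase luminescence following a 15 min substrate incubation at room temperature.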
# Vaccinia Venus = vaccinia inhibition (Venus reporter); Vaccinia virus Venus reporter expression, fluorescence; Potency, µM (highest dose often 36.5 µM), for inactives: top-dose activity change, negative = inhibition, hits mostly inhibitors; 330,000 compounds, 0.46% hits; AID 720580; calls by dose curve; tested in A549 cells; also: potency is read from the fitted curve at half-maximal effect; nearly all actives have a fitted effect of over 30% in size
# * = called active by the depositor; i = inactive; ? = inconclusive; nt = no result shown; [ ] = dose if it differs, or a comment. The list is not random: actives were taken first. Their share in the collection is about 7.8%. % is scaled to controls: 0 for no effect and ±100 for the full control effect.
SMILES,Marburg entry inh,HCMV antiviral,LASV entry inh,Vaccinia mCherry,HCV inh,Vaccinia Venus
COc1nnc(-c2ccc(N3CCCCC3)c(NC(=O)C3CCCCC3)c2)c2ccccc12,2%,-101*,17%,-4%,-9%,-4%
Cc1ccccc1C(=O)N1CCC(C(=O)Nc2ccc(C)c(S(=O)(=O)N3CCCCC3)c2)CC1,nt,0,nt,nt,10µM*,nt
O=C1CC(c2ccc3c(c2)OCO3)C2=C(CCCC2=O)N1 (centres undefined),-1%[46.1 µM],-9,-14%,nt,21%,-10%
COc1ccc(-c2cn3nc(N4CCCC(C(=O)Nc5ccccc5F)C4)sc3n2)cc1 (centres undefined),nt,?,?,-27%,nt,-22%
COc1ccc2[nH]cc(CCO)c2c1,nt,nt,nt,i,nt,-9%
CCn1c(/C=C\c2ccccc2C)nc2ccccc2c1=O,nt,-9,nt,i,?,-24%
COC(=O)c1ccccc1COc1cccn2c(N(C)CC3CC3)c(C)nc12,nt,-99*,nt,i,nt,-7%
CC(C)(C)NCC(O)COc1ccccc1C1CCCC1 (centres undefined),nt,-78*,nt,-18%,?,?
CCCC1CCC(c2ccc(C(=O)NN)cc2)CC1 (centres undefined),-19%,-79*,?,-6%,8%,-5%
CC(=O)NNC(=O)c1[nH]c2ccc(Cl)cc2c1-c1ccccc1,nt,-4,nt,nt,9%,nt
Oc1ccc(N2CCN(Cc3ccc(OCCCN4CCCCC4)cc3)CC2)cc1,13µM*,-4,7%[46.1 µM],?,5%,10%
COC(=O)[C@@H]1CCCN1Cc1ccc2c(c1)CN(Cc1ccc3c(c1)CCO3)CCO2,nt,nt,nt,-6%,nt,0%
O=C1N[C@@H](Cc2ccccc2)C(=O)N2CCC[C@@H]12,-7%,23,?,i,13%,-6%
CC(C)c1ccc(C2=NC(c3ccncc3)=Nc3ccc(F)cc3N2)cc1,7%[46.1 µM],-2,?,-10%,nt,2%
COc1cccc(OCc2cc(C(=O)N3CCC(c4ccncc4)CC3)no2)c1,?,-89*,?,-25%,10µM*,-12%
CCn1c(-c2ccccc2Cl)nn(CC(=O)Nc2cc(Cl)ccc2Cl)c1=S,?,?,?,-3%[1.46 µM],13µM*,-25%
Fc1ccc(NC(=S)Nc2nccs2)cc1,nt,-115*,nt,nt,?,nt
CSc1ccccc1NC(=O)C1(C)CCN1C(=O)Cc1ccc(-c2ccccc2)cc1 (centres undefined),nt,-62*,nt,20%,nt,-16%
C[C@H]1COc2cc(N3CCCC3)ccc2S(=O)(=O)N1,nt,-1,1%[46.1 µM],nt,nt,nt
O=C(Nc1ccc(O)cc1)c1cccc(Oc2ccc([N+](=O)[O-])cc2)c1,?,-33,?,?,11µM*,-16%
C=CCOC(=O)C1=C(C)NC(SCC(=O)Nc2ccc(C)c(Cl)c2)=C(C#N)C1c1ccco1 (centres undefined),10µM*,?,-25%,?,6.3µM*,?
O=C(COc1ccc(S(=O)(=O)N2CCOCC2)cc1)NCCCn1ccnc1,3%[46.1 µM],?,?,-17%,10%,-4%
CCOC(=O)C1=CCN(S(=O)(=O)c2ccc(Cl)cc2)C1c1cccc(C)c1 (centres undefined),nt,-87*,nt,18%,nt,4%
Clc1ccc(N=NN2CCOCC2)cc1,2%[46.1 µM],7,2%,-5%,5%,-11%
CSc1nc(NCCCN(C)C)c2c3c(sc2n1)CN(C)CC3,nt,-10,nt,nt,nt,nt
SMILES,Marburg entry inh,HCMV antiviral,LASV entry inh,Vaccinia mCherry,HCV inh,Vaccinia Venus
COc1cc(NC(=O)CC(c2cccs2)N2Cc3ccccc3C2=O)cc(OC)c1OC (centres undefined),nt,-5,5%[46.1 µM],-20%,nt,-5%
CCc1ccc2nc(N(Cc3cccnc3)C(=O)c3cccs3)sc2c1,nt,-61*,-3%[46.1 µM],-5%,nt,-14%
O=C(CSc1nnc(NC(=O)c2ccc3c(c2)OCO3)s1)NCc1ccco1,7.1µM*,14,?,-12%,18%,-10%
O=C(O)c1ccc(/C=N/Nc2ccc(F)cc2F)cc1,14µM*,214,2.8µM*,0%,23%,-7%
CC1(C)C(=O)Nc2ccccc2N1C(=O)CSc1nc(-c2ccccc2)cs1,?,-63*,6%,-11%,?,-8%
CC1(C)N=C(N)N=C(N)N1c1ccc(OCC(=O)Nc2ccccc2)c(Cl)c1,nt,-95*,nt,4µM*,nt,?
Cc1ccc(C)c(N2CCN(S(=O)(=O)c3ccc(-c4cc(C(F)(F)F)on4)s3)CC2)c1,nt,-16,?,-8%,nt,-8%
CCc1ccc(NC(=O)COC(=O)c2ccccc2OCC(=O)N(C)C)cc1,nt,nt,nt,-11%,nt,-9%
COc1cc(OC)cc(C(=O)NC(C(=O)N2CCc3ccccc3C2)C(C)C)c1 (centres undefined),11µM*,-1,?,?,-15%,?
Cc1ccc2c(ccc[n+]2CC(=O)c2ccccc2)c1,-19%,63,1%,?,10%,-8%
Cc1cccc(NC(=O)C2CCN(S(=O)(=O)c3c(C)nn(C)c3C)CC2)n1,-2%,?,nt,i,25µM*,-9%
CC1CN=C(c2ccc(Cl)cc2)c2c3ccccc3[n+]([O-])n21 (centres undefined),nt,31,nt,nt,nt,nt
Oc1ccc(C(c2nnnn2CCc2ccccc2)N2CCN(c3nc4ccccc4s3)CC2)cc1 (centres undefined),nt,0,nt,-11%,13µM*,-6%
O=C(O)c1cccc(Br)c1,nt,7,nt,2%,0.79µM*,-4%
CCOC(=O)N1CCC(n2c(SCC(=O)Nc3nccs3)nc3ccsc3c2=O)CC1,?,-90*,?,nt,-20%,nt
COc1ccc(N2CCN(C(=O)CSc3ccc([N+](=O)[O-])cc3)CC2)cc1,20%[46.1 µM],-65*,6%,-21%,?,-23%
Cc1cc2c(cc3c(SCc4ccc(Cl)cc4)nncn32)o1,nt,-20,-6%[46.1 µM],-21%,nt,-30%
COC(=O)c1ccc2c(=O)n(Cc3ccco3)c(SCC(=O)Nc3ccc(C)c(Cl)c3)nc2c1,?,-63*,?,nt,10%,nt
CCOC(=O)CN1C(=O)c2cccnc2Oc2ccccc21,9%[46.1 µM],-25,20%[46.1 µM],-3%,nt,-9%
COc1ccc(N2CCN(Cc3nc(N)nc(Nc4ccccc4OC)n3)CC2)cc1,18µM*,-2,?,nt,-7%,nt
CC(C)Cn1[nH]c2c3c(ccc2c1=O)C(=O)c1ccccc1C3=O,-28%,nt,?,nt,11µM*,-27%
CC(=O)c1cccc(NC(=O)C2CCCN(S(=O)(=O)c3ccc(F)cc3)C2)c1 (centres undefined),-12%,-19,-11%,0%,?,-1%
